Source: ChEMBL document CHEMBL4513216, “Probing the Open Global Health Chemical Diversity Library for Multistage-Active Starting Points for Next-Generation Antimalarials” (ACS Infect Dis, 2020)
The whole screen tested about 69,000 compounds, of which about 8,600 (12%) showed an effect of 50% or more. The sample as a whole holds a higher share of strong results than the screen did.

These molecules were tested on Plasmodium berghei (assay: Screen against P. berghei liver stage (PbLuc), transformed with Luciferase, at 10uM). Details: tested at 10 uM.
Assay type: functional, HepG2

SMILES	INHIBITION
CNc1nc(CNC(=O)Nc2cccc(-c3ncc(C)o3)c2)cs1	20.1%
O=C1NCCCC12CCN(Cc1ccc(-c3ccccc3)s1)C2 (stereo not given)	21.2%
CN(C)CCNC(=O)c1sc2ccccc2c1C1CCC(CN)CC1 (stereo not given)	-77.3%
CN(C)C(=O)c1c[nH]nc1C1CCN(S(=O)(=O)c2ccc(Cl)cc2)CC1	24.8%
COCc1cnc2n1CCN(C(=O)c1ccc3ccccc3n1)C2C (stereo not given)	61.1%
CC(=O)N1CCC2(CC1)CNc1ccc(F)cc12	36.2%
O=C(CN1CCCC1CCCO)NCc1ccccn1 (stereo not given)	29.4%
CC1CCN(CCNC(=O)c2ccn(-c3ccc(F)cc3)n2)CC1	-43.5%
COc1ccc(-c2ccc(C(=O)N3CCOCC3CC(=O)O)o2)cc1 (stereo not given)	1.71%
FC(F)(F)Cn1ccnc1CNCC1CCCN1c1cccnn1 (stereo not given)	-2.53%
Cc1nc(C)n(CC2CCCN2c2ncnc3ccsc23)n1 (stereo not given)	27.8%
Cc1cnc(CC2COCCN(C(=O)c3cncs3)C2)cn1 (stereo not given)	21.5%
Cc1ccoc1C(=O)NC1CCN(CC(=O)N(C)c2ccccc2)CC1	22.3%
Cc1nn(C)c(N(C)C)c1CNCCC(=O)NC1CCCCC1	49.8%
CCc1ncc(C(=O)c2ccc(OC)cc2)n1C	54.2%
CN1CC[C@]2(CN(C(=O)[C@H]3CCCO3)C[C@H]2c2ccccc2)C1=O	4.02%
C[C@@H]1CN(CCOc2ccc(Cl)cc2)CC[C@@]1(O)C1CCOCC1	-17.8%
COC(=O)N1CCN(Cc2csc(-c3ncccn3)n2)CC1	-42.5%
Cc1nccn1C1CCCN(C(=O)c2cc3c(F)cccc3[nH]2)C1 (stereo not given)	42%
COCc1ccc(CN2CCC(O)(Cn3ccc4ncccc43)CC2)o1	38.7%
CCn1cc(CN2CCCN(C(=O)c3sccc3C#N)CC2)cn1	24%
Cc1ccc(C)c(C(=O)CN2C(=O)c3ccccc3CS2(=O)=O)c1	56.8%
O=C(NC[C@]12COC[C@H]1CN(CC1CCOCC1)C2)c1ccco1	3.11%
CN1CCOC[C@H]1c1nc(-c2ccncc2)c[nH]1	52%

SMILES	INHIBITION
O=C(COCC1CCCCO1)N1CCN(Cc2ccccc2F)C(=O)C1 (stereo not given)	45.6%
Cc1cccnc1N1CCN(C(=O)C(C)n2ccnc2C(C)C)CC1 (stereo not given)	17.9%
COc1ccccc1C(=O)NC(c1ccccn1)C1CCC(CN)CC1 (stereo not given)	44.1%
CC(C)NCc1nc(-c2ccc3c(c2)OCO3)c[nH]1	-40.5%
CN(C)C(=O)n1c(C(=O)NC(C)(C)CO)cc2c1c1ccccc1n2C	-24.9%
CNc1cc(N2CCCC2CNCc2ccccn2)ncn1 (stereo not given)	-21.3%
CC(C)(O)CCc1cccc(C(=O)N2CCC3(CCOCC3)CC2)c1	-147%
CC(C)(CNC(=O)CCCOc1cccc(F)c1)C(N)=O	30.65%
Cn1nnc2c1CCN(S(C)(=O)=O)C2COCc1ccccc1 (stereo not given)	53%
CC(C)c1cnc(CN(C)C2CCN(CCCc3cnn(C)c3)C2)o1 (stereo not given)	-7.31%
Cc1nn(C)c2nc(N(Cc3nccs3)C3CC3)sc12	33.2%
COc1ccc(C(=O)N2CCCC(n3cncn3)C2)nn1 (stereo not given)	8.64%
Cc1nc[nH]c1CN(C)CC1CCCN(CCc2ccc(Cl)cc2)C1 (stereo not given)	33.7%
Cc1nc(C)c(C(=O)Nc2cccc(CN3CCC(CO)CC3)c2)o1	61.8%
Cc1csc(NC(=O)CN(C)CC2CCCN2c2cccnn2)n1 (stereo not given)	48.5%
NC1(c2nc(-c3cccs3)cc(=O)[nH]2)CCCC1	-35.8%
CSCc1ccc(CNCCN2CCOCC2)o1	15.6%
Cc1nc(C)c(C(=O)N2CCN(CCOc3ccccc3C)CC2)o1	66.3%
CC(C)c1nccc(CN2CCC(c3nc4ccccc4n3C)CC2)n1	52.6%
O=C1N(CCO)CCCC12CCN(Cc1noc(C3CCCC3)n1)C2 (stereo not given)	22.7%
CCS(=O)(=O)NC[C@]12COC[C@H]1CN(Cc1cc(C)on1)C2	18.8%
c1coc(CN2CC[C@@H]3O[C@@H](COCc4ccncc4)CC[C@@H]32)c1	0.164%
CCn1ncc(CN2C[C@@H]3CCCN3C[C@H]2CCSC)c1C	2.71%
COc1ccc(CC(=O)N2CC[C@@H](OC)[C@@H]2Cc2cccnc2)cc1	38.5%

SMILES	INHIBITION
COc1ccc2c(c1)CCCN2C(=O)NC1CCCCNC1=O (stereo not given)	44.3%
CN(C)C(=O)CN1CCC2(CCCN(Cc3ccoc3)C2)C1=O (stereo not given)	53.9%
Cn1ccnc1CN1CCN(Cc2ccc(C#N)cc2F)CC1	15.15%
Cc1cccc(OCC(O)CN2CCC(c3ccn[nH]3)CC2)c1 (stereo not given)	42%
Cc1cnc(N2CCC3(CCN(CC4CCCC4)C3=O)CC2)nc1	-9.74%
COc1ccccc1CN(CCCn1ccnc1)CC1CCOC1 (stereo not given)	43.4%
COCC1c2nnn(CC3CC3)c2CCN1C(=O)c1cccn1C (stereo not given)	-56.2%
COc1ccc(C(=O)N2CCOc3ccncc32)cc1	60%
Cc1cc2n(n1)CC(CNC1CCN(Cc3ccccn3)CC1)CN2 (stereo not given)	50.2%
COc1cc(CNC(=O)Nc2nncs2)ccc1O	-73.6%
CC(C)(C)c1coc([C@@H]2COCCN2Cc2ccccc2)n1	3.25%
CC1(C(=O)NCCc2ccc(F)cc2)CCOCC1	54%
Cc1cc(N2CCN(Cc3cn(C)nc3C)CC2)cc(C2CCCN2)n1 (stereo not given)	-10%
O=C(NCc1ccc(OCC2CC2)nc1)c1c(F)cccc1F	-26.8%
Cc1cccc(CN(Cc2nc3c(cnn3C)c(=O)[nH]2)C2CC2)c1	23.7%
Fc1ccccc1CN1CCCC2(CCN(c3ncccn3)CC2)C1	30.3%
CCC1c2ccsc2CCN1C(=O)NCCc1ccccn1 (stereo not given)	0%
CNc1cc2c(nn1)CCN(C(=O)c1ccc(-n3cccn3)nc1)C2	35.7%
O=C1CC(c2ccccc2)c2cnn(C3CCCC3)c2N1 (stereo not given)	68%
CC(=O)N1N=C(c2ccccc2)OC1C(=O)NCCc1cccc(F)c1 (stereo not given)	-18.2%
c1ccc(CN2C[C@@H]3COC[C@]3(COCc3ccncc3)C2)nc1	48.6%
Cc1cc(C(=O)N(C)C2CCN(C)C2)c2ccc(F)cc2n1 (stereo not given)	21.5%
